Measurements published in PubChem BioAssay (NCI).
The panel holds about 79,000 compounds, 15% with a hit somewhere; the sample as a whole holds those more often. Activity calls are given as the source filed them. No stated cut-off is given here; in the data, active means growth inhibition above about 70%; inactive means the rest.

Columns and labels:
[1] = NCI Yeast Anticancer Drug Screen. Data for the wt1 strain (AID 149);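 further: 0% = growth of vehicle-treated wt1 cultures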; settings: S. cerevisiae wt1 strain (SPY 50644) growth inhibition, hits give high values
Outline: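 Readout: yeast growth inhibition, normalised to vehicle controls, in the wt1 strain exposed to test compounds.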

[2] = NCI Yeast Anticancer Drug Screen. Data for the rad50EPP+ strain (AID 151);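 further: 0% = growth of vehicle-treated control cultures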; settings: S. cerevisiae rad50 mutant strain, hits give high values
Outline: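 Strain rad50EPP+; compound exposure; % growth inhibition vs vehicle.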

[3] = NCI Yeast Anticancer Drug Screen. Data for the mgt1 strain (AID 153); settings: S. cerevisiae mgt1 mutant growth inhibition, hits give high values
Outline: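 Read-out: yeast growth inhibition vs vehicle control. Strain mgt1, drawn from a panel altered in DNA damage repair or cell cycle control.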

[4] = NCI Yeast Anticancer Drug Screen. Data for the rad50 strain (AID 155);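 further: 0% = growth of vehicle-only cultures of the same strain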; settings: S. cerevisiae rad50 strain growth inhibition, hits give high values
Outline: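 Compounds were tested on a yeast strain with an engineered DNA damage repair alteration; the reported value is growth inhibition normalised to vehicle treatment.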

[5] = NCI Yeast Anticancer Drug Screen. Data for the mec2-1 strain (AID 157); settings: S. cerevisiae mec2-1 strain, hits give high values
Outline: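 Cells of the genetically defined mec2-1 yeast strain are incubated with test compound. Inhibition of growth is calculated against vehicle-treated controls.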

[6] = NCI Yeast Anticancer Drug Screen. Data for the rad14 strain (AID 159);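 further: 0% = growth of vehicle-treated control cultures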; settings: S. cerevisiae rad14 strain growth inhibition, hits give high values
Outline: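 Compound-treated yeast with a defined DNA-repair lesion; growth inhibition normalised to vehicle-treated cultures.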

[7] = NCI Yeast Anticancer Drug Screen. Data for the sgs1 mgt1 strain (AID 161);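 further: 0% = growth of cultures given vehicle only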; settings: S. cerevisiae sgs1 mgt1 strain, hits give high values
Outline: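 Read-out: growth inhibition vs vehicle controls. Cells: mutant yeast strain deficient in DNA damage repair.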

[8] = NCI Yeast Anticancer Drug Screen. Data for the CLN2oe strain (AID 163);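 further: 0% = growth of vehicle-only control cultures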; settings: S. cerevisiae CLN2oe strain, hits give high values
Outline: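 Strain altered in cell-cycle control, incubated with compound; growth compared to solvent-treated controls.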

[9] = NCI Yeast Anticancer Drug Screen. Data for the bub3 strain (AID 167); settings: S. cerevisiae bub3 mutant strain, hits give high values
Outline: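 Growth of a checkpoint-deficient yeast mutant is measured after compound exposure. Values represent inhibition relative to vehicle.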

[10] = NCI Yeast Anticancer Drug Screen. Data for the wt2 strain (AID 169);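 further: 0% = growth of vehicle-treated yeast cultures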; settings: S. cerevisiae wt2 strain growth inhibition, hits give high values
Outline: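 Steps: yeast strain treated with compound; growth recorded; inhibition calculated relative to cultures given vehicle alone.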

[11] = NCI Yeast Anticancer Drug Screen. Data for the mlh1 strain (AID 171);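 further: 0% = growth of vehicle-treated control cultures of the same strain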; settings: S. cerevisiae mlh1 strain growth inhibition, hits give high values
Outline: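 Yeast screen: mutant strain plus compound, growth scored against vehicle control wells.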

[12] = NCI Yeast Anticancer Drug Screen. Data for the sgs1 strain (AID 173);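 further: 0% = growth of vehicle-only control cultures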; settings: S. cerevisiae sgs1 mutant, hits give high values
Outline: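 Inhibition of yeast growth served as the measure. The mutant strain was treated with each compound, and growth was normalised to cultures receiving vehicle alone.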

[13] = NCI Yeast Anticancer Drug Screen. Data for the mlh1 rad18 strain (AID 175); settings: S. cerevisiae mlh1 rad18 strain growth inhibition, hits give high values
Outline: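 Compound-treated yeast growth, normalised to vehicle controls. Strain bears defined DNA repair mutations.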

[14] = NCI Yeast Anticancer Drug Screen. Data for the rad18 strain (AID 177); settings: S. cerevisiae rad18 mutant growth inhibition, hits give high values
Outline: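 Inhibition values reflect reduced yeast growth compared with vehicle-treated controls, using a strain engineered with a DNA damage repair defect.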

[15] = NCI Yeast Anticancer Drug Screen. Data for the cln2 rad14 strain (AID 165);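 further: 0% = growth equal to vehicle treated cultures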; settings: S. cerevisiae cln2 rad14 strain, hits give high values
Outline: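 The screen exposed genetically defined yeast (cln2 rad14) to test compounds and scored growth inhibition relative to vehicle-treated controls.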

[16] = at 5.0 µM (retest, dose inferred, filed as 0.5)
[17] = at 50.0 µM (retest, dose inferred, filed as 5.0)

Measured: growth inhibition

CCCCCCCCCCCCOC1C(COCCN2CCCC2)OC2OC(C)(C)OC21 (stereo not drawn)
inactive: [1]; at 1.2 µM 23% | [1]; at 3.7 µM 15% | [2]; at 1.2 µM 36% | [2]; at 3.7 µM 27% | [2]; at 11.0 µM 2% | [3]; at 1.2 µM 3% | [3]; at 3.7 µM 2% | [4]; at 1.2 µM 5% | [4]; at 3.7 µM 1% | [4]; [16] 13% | [5]; at 1.2 µM 18% | [5]; at 3.7 µM 11% | [5]; [16] 2% | [6]; at 1.2 µM 11% | [6]; at 3.7 µM 14% | [7]; [16] 19% | [8]; at 1.2 µM -5% | [8]; at 3.7 µM 23% | [9]; at 1.2 µM -18% | [9]; at 3.7 µM -16% | [9]; [16] 29% | [10]; at 1.2 µM -13% | [10]; at 3.7 µM -28% | [11]; at 1.2 µM 25% | [11]; at 3.7 µM 27% | [12]; at 1.2 µM 22% | [12]; at 3.7 µM 21% | [13]; [16] 16% | [14]; at 1.2 µM 37% | [14]; at 3.7 µM 27%
active: [1]; at 11.0 µM 93% | [1]; at 33.0 µM 99% | [1]; at 100.0 µM 99% | [2]; at 33.0 µM 97% | [2]; at 100.0 µM 98% | [3]; at 11.0 µM 97% | [3]; at 33.0 µM 98% | [3]; at 100.0 µM 98% | [4]; at 11.0 µM 98% | [4]; at 33.0 µM 98% | [4]; [17] 99% | [4]; at 50.0 µM 93% | [4]; at 100.0 µM 98% | [5]; at 11.0 µM 97% | [5]; at 33.0 µM 99% | [5]; [17] 99% | [5]; at 50.0 µM 93.4% | [5]; at 100.0 µM 98% | [6]; at 11.0 µM 98% | [6]; at 33.0 µM 98% | [6]; at 100.0 µM 98% | [7]; [17] 99% | [7]; at 50.0 µM 90.2% | [8]; at 11.0 µM 71% | [8]; at 33.0 µM 98% | [8]; at 100.0 µM 98% | [9]; at 11.0 µM 96% | [9]; at 33.0 µM 98% | [9]; [17] 98% | [9]; at 50.0 µM 88.5% | [9]; at 100.0 µM 98% | [10]; at 11.0 µM 78% | [10]; at 33.0 µM 98% | [10]; at 100.0 µM 98% | [11]; at 11.0 µM 94% | [11]; at 33.0 µM 98% | [11]; at 100.0 µM 98% | [12]; at 11.0 µM 97% | [12]; at 33.0 µM 98% | [12]; at 100.0 µM 98% | [13]; [17] 99% | [13]; at 50.0 µM 90% | [14]; at 11.0 µM 97% | [14]; at 33.0 µM 98% | [14]; at 100.0 µM 97%

O=C(Cc1ccccc1F)NC1=C(Cl)C(=O)c2ccccc2C1=O
active: [9]; [17] 70% | [9]; at 100.0 µM 73%
inactive: [1]; at 1.2 µM 1% | [1]; at 3.7 µM 0% | [1]; at 11.0 µM 0% | [1]; at 33.0 µM 9% | [1]; at 100.0 µM 17% | [2]; at 1.2 µM 40% | [2]; at 3.7 µM 43% | [2]; at 11.0 µM 51% | [2]; at 33.0 µM 48% | [2]; at 100.0 µM 59% | [3]; at 1.2 µM -2% | [3]; at 3.7 µM 11% | [3]; at 11.0 µM 8% | [3]; at 33.0 µM 3% | [3]; at 100.0 µM 14% | [4]; at 1.2 µM 20% | [4]; at 3.7 µM 26% | [4]; [16] 14% | [4]; at 11.0 µM 13% | [4]; at 33.0 µM 22% | [4]; [17] 4% | [4]; at 50.0 µM 30.8% | [4]; at 100.0 µM 37% | [5]; at 1.2 µM 41% | [5]; at 3.7 µM 45% | [5]; [16] -16% | [5]; at 11.0 µM 46% | [5]; at 33.0 µM 55% | [5]; [17] 50% | [5]; at 50.0 µM -14.2% | [5]; at 100.0 µM 69% | [6]; at 1.2 µM -26% | [6]; at 3.7 µM -12% | [6]; at 11.0 µM -8% | [6]; at 33.0 µM 19% | [6]; at 100.0 µM 38% | [7]; [16] 1% | [7]; [17] 54% | [7]; at 50.0 µM 11.4% | [15]; [16] 33% | [15]; [17] 45% | [15]; at 50.0 µM 24.3% | [9]; at 1.2 µM 14% | [9]; at 3.7 µM 17% | [9]; [16] -6% | [9]; at 11.0 µM 27% | [9]; at 33.0 µM 47% | [9]; at 50.0 µM 54% | [10]; at 1.2 µM -9% | [10]; at 3.7 µM 3% | [10]; at 11.0 µM -8% | [10]; at 33.0 µM -1% | [10]; at 100.0 µM -4% | [11]; at 1.2 µM -2% | [11]; at 3.7 µM 11% | [11]; at 11.0 µM 8% | [11]; at 33.0 µM 3% | [11]; at 100.0 µM 14% | [12]; at 1.2 µM 39% | [12]; at 3.7 µM 35% | [12]; at 11.0 µM 41% | [12]; at 33.0 µM 59% | [12]; at 100.0 µM 58% | [13]; [16] 20% | [13]; [17] 28% | [13]; at 50.0 µM -1.75% | [14]; at 1.2 µM 29% | [14]; at 3.7 µM 6% | [14]; at 11.0 µM 25% | [14]; at 33.0 µM 34% | [14]; at 100.0 µM 40%
